Assay results as given in PubChem BioAssay AID626 (Vanderbilt High Throughput Screening Facility, 2007).
The whole screen tested about 64,000 compounds, of which about 1,900 (3%) were called active. Shown is part of a subset that was picked to be rich in actives. A number with no mark means an inactive call.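 How the source made its calls: active means fluorescence rise, raw or as B-score row- and column-corrected plate score, outside the 99.7% band of its plate's samples, either direction; inactive means the rest.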

System: Muscarinic acetylcholine receptor M1
Assay: direct activation of M1 receptor calcium signal – CHO-M1 cells, Fluo-4 calcium, agonist mode, primary screen (AID 626)
Settings: Fluo-4 calcium fluorescence, at 10 µM, stronger effect = higher value

SMILES | B-score
CCc1ccc2oc(-c3ccc(N)cc3)nc2c1 | 0.427
Clc1ccc(CSc2nnc([C@@H]3CCCN3)o2)cc1 | -0.196
O=C(OCC(=O)c1cccs1)C1=COCCO1 | -0.115
CCc1nc(N2CCN(c3nc(C)cc(C)n3)CC2)c2oc3ccccc3c2n1 | 0.00663
COc1ccc2nc(N3CCCC(O)C3)c(C#N)cc2c1 (centres undefined) | 15 (active)
CCSc1nc(C)nc2c1oc1ccccc12 | 0.362
Cc1ccc(-c2csc3nnc(SCC(=O)NCc4ccco4)n23)cc1 | 0.495
CCOc1ccc(NC(=O)CC2NCCNC2=O)cc1 (centres undefined) | 0.571
c1ccc(CSc2nnc(-c3ccco3)n2Cc2ccccc2)cc1 | 1.61
CS(=O)(=O)N(Cc1nc2sc3c(c2c(=O)[nH]1)CCCC3)C1CCCCC1 | -0.0154
CCOC(=O)Nc1ccc2c(c1)N(C(=O)CN1CCN3CCCC3C1)c1ccccc1CC2 (centres undefined) | 0.0902
COc1ccc(CCNC(=O)c2ccco2)cc1 | 78.9 (active)
CCCc1cc(=O)[nH]c(SCC(=O)OCc2ccccc2)n1 | -0.24
C=C1c2cc(CC)ccc2NC(=O)N1c1ccc(C)cc1 | -1.17
O=C(NCCc1ccc2c(c1)OCCO2)c1cc2ccccc2o1 | 5.92 (active)
CCOc1cc(-c2nc3cc(C)ccn3c2NCC2CCCO2)ccc1O (centres undefined) | 5.56 (active)
COc1ccccc1-n1nnnc1S(=O)(=O)Cc1ccc(Cl)cc1 | 0.986
N#CC1=C(N)Oc2c(sc3ccccc23)C1c1ccco1 (centres undefined) | 52 (active)
CC1=C2C(=O)OC(c3ccoc3)C2(C)CCC1 (centres undefined) | -1.22
CC12C(=O)N(n3cnnc3)C(=O)C1C1C=CC2C1 (centres undefined) | 0.0714
COc1ccccc1CNC(=O)C1CCCN(S(=O)(=O)c2cccc3cccnc23)C1 (centres undefined) | 0.00364
O=C(CCC(=O)OCC(F)(F)C(F)F)NCc1ccccc1 | -1.45
CC(=O)NC1CC2CCCC(C1)N2CC(=O)Nc1ccccc1 (centres undefined) | -1.24
Cc1ccc(C)n1C(Cc1ccccc1)C(=O)O (centres undefined) | -0.967
CCCC(=O)Nc1ccccc1N1CCN(C(=O)c2ccccc2)CC1 | 0.545

SMILES | B-score
Cc1cccc2cc(C#N)c(N3CCCC3)nc12 | 1.26
Cc1ccc(F)cc1NC(=O)c1ccc2c(c1)OCO2 | 0.368
COC(=O)c1cn(CC(=O)NCc2cccs2)c2ccccc12 | -0.913
COc1ccccc1CNC(=O)CCCNS(=O)(=O)c1cccc2nsnc12 | -0.144
O=C(Nc1cccc(NC(=O)N2CCN(c3ccccc3)CC2)c1)N1CCN(c2ccccc2)CC1 | 5.66 (active)
CCOC(=O)c1ccc(Nc2cc(C)nc3nc(C)nn23)cc1 | -0.0395
Cc1ccc2cc(C#N)c(SCC(=O)NCC3CCCO3)nc2c1C (centres undefined) | 0.58
CC(=O)Nc1ccc(NC(=O)CN2CCCC(C)C2)c(Cl)c1 (centres undefined) | 6.88 (active)
c1ccc2c(c1)OCC(CNc1ncnc3nc[nH]c13)O2 (centres undefined) | 104 (active)
O=C(Nc1nc(-c2ccc3c(c2)OCO3)cs1)c1ccncc1 | 5.34 (active)
COC(=O)c1cn(-c2ccccc2)nc1-c1cccnc1 | -1.56
C1=C(CCNc2ncnc3c2cnn3-c2ccccc2)CCCC1 | 0.14
CCOc1cc(N2CCOCC2)c(OCC)cc1NC(=O)COc1cccc2cccnc12 | 4.8 (active)
COCCNC(=O)C(c1ccc(C)o1)N(Cc1ccccc1)C(=O)Cn1nnc2ccccc21 (centres undefined) | -0.295
Cc1cc(C)cc(OCc2nnc(SCC(=O)Nc3ccccc3)o2)c1 | 0.534
COc1ccc(C(C(O)C(=O)c2c[nH]c3ccccc23)N2CCN(c3ccccc3)CC2)cc1 (centres undefined) | 3.3 (active)
OCCCN1c2ccccc2Nc2nnc(-c3ccccc3)cc21 | 2.37
Cc1ccc(Cc2nc(-c3cccc(C)c3)no2)cc1 | -0.177
CCC1=C(C(=O)OC)C(c2cc(OC)ccc2OC)C(C#N)=C(N)O1 (centres undefined) | -0.762
CCCC(=O)Nc1cccc(-c2cn3ccsc3n2)c1 | -2.92 (active)
Cc1ccc(CNC(=O)CN2CCN(Cc3ccc(Cl)cc3)C2=O)cc1 | -0.559
Cc1nc2ccccc2c2oc(C(=O)NCC3CCCO3)cc12 (centres undefined) | 2.93 (active)
CC(NC(=O)CSc1nc2c(cc1C#N)CN(C)CC2)c1ccccc1 (centres undefined) | 6.81 (active)
CCOc1cccc(/C(O)=C2/C(=O)C(=O)N(CCOC)C2c2ccncc2)c1 (centres undefined) | -0.0327
CCOC(=O)NCc1ccc2c(c1)OCO2 | 0.801

SMILES | B-score
CCOC(=O)N1CCC(C(N)=O)CC1 | -0.221
O=C(CN1CCOCC1)Nc1ccc(NC(=O)CN2CCOCC2)c(Cl)c1 | -0.0117
Cc1onc(-c2ccccc2Cl)c1C(=O)NCCn1ccc2ccccc21 | -0.0968
CCCOC(=O)Nc1ccccc1C(N)=O | -0.00513
Cc1cc(C)n(C(=O)c2ccc(C)c(S(=O)(=O)N3CCOCC3)c2)n1 | -0.672
O=C(CSc1nnc(-c2ccco2)n1-c1ccccc1)NCCc1ccccc1 | 0.164
Cc1cc(=O)n2nc(N3CCCC(C(=O)NCCC4=CCCCC4)C3)sc2n1 (centres undefined) | -0.152
Cc1cc(Nc2ccccc2)n(CCC#N)n1 | -0.373
O=C1c2ccccc2C(=O)N1CCc1nn[nH]n1 | 0.641
CCOc1ccc2nc(N3CCCN(C(=O)Nc4ccccc4C)CC3)c(C#N)cc2c1 | 49.3 (active)
Cc1cc(C)c2cc(CN(Cc3cccs3)Cc3nnnn3CC3CCCO3)c(=O)[nH]c2c1 (centres undefined) | -0.2
CCOC(=O)[C@H]1CCC[C@@H](NS(=O)(=O)c2ccc(NC(C)=O)cc2)C1 | -0.507
O=C(CSc1nnc(Cn2cnc3ccccc32)o1)c1ccccc1 | 2.49 (active)
O=C(O)c1ccc(COc2c(F)c(F)cc(F)c2F)o1 | 0.494
Cn1c(=NC(=O)CSCC(=O)N2CCCCC2)sc2ccccc21 | -0.071
COCC(C)n1c(SCc2ccc(C(=O)OC)o2)nc2ccccc2c1=O (centres undefined) | 1.47
CCOC(=O)CSc1nc2c(sc(=S)n2CCc2ccccc2)c(=O)n1Cc1ccco1 | 7.17 (active)
CCC(=O)N(Cc1cc2cc(OC)ccc2[nH]c1=O)c1ccccc1C | -0.55
COCCOC(=O)C1=C(C)NC(=O)CC1c1cc2c(cc1Br)OCO2 (centres undefined) | 0.114
O=C(Nc1ccc(-c2nnc(-c3ccccc3)o2)cc1)C1CCCO1 (centres undefined) | 0.124
CCOc1ccc(CN(Cc2ccco2)C(c2cccs2)c2nnnn2C(C)(C)C)cc1 (centres undefined) | 17.1 (active)
CCOc1cccc(-n2nnnc2-c2ccc(OC)cc2)c1 | -0.152
COc1ccc(CCNC(=O)C2CCN(c3nn4c(=O)cc(C)nc4s3)CC2)cc1OC | 4.73 (active)
N/C(=N\c1nc2ccccc2o1)NC(=O)C(Cc1ccccc1)N1C(=O)c2ccccc2C1=O (centres undefined) | 2.31
COc1ccc(CNC(=O)c2cc3c(=O)n4ccccc4nc3n(CC3CCCO3)c2=N)cc1 (centres undefined) | 0.00619

SMILES | B-score
COc1c(F)c(F)c(-c2csc(N)n2)c(F)c1F | -0.0216
CC1(C)CC(=O)C(C=NCCC2=CCCCC2)=C(O)C1 | 0.836
Cc1cc(NC(=O)COC(=O)c2ccc(F)c(S(=O)(=O)N3CCOCC3)c2)no1 | 0.164
CCOC(=O)c1cc2n(c1C)-c1ccccc1C2=O | 0.122
O=C(NCc1ccco1)c1cnn2c(C(F)(F)F)cc(-c3ccco3)nc12 | 0.0458
CCNS(=O)(=O)c1ccc(NC(=O)Nc2cccc(OC)c2)cc1 | 2.45
Cc1nc(CNS(=O)(=O)c2ccc(Oc3ccccc3)cc2)cs1 | 3.97 (active)
COc1ccccc1NC(=O)CSc1nnc(-c2ccoc2C)n1CCc1ccccc1 | 0.464
N#CCCN1CCN(S(=O)(=O)c2ccc(S(=O)(=O)NC3CC3)cc2)CC1 | 0.386
COc1ccc(N2CCN(CCNC(=O)CCN3C(=O)COc4ccccc43)CC2)cc1 | 0.72
O=C(Nc1ccccc1N1CCN(c2ccccc2)CC1)c1cccc(F)c1 | -0.048
COc1ccc(NC(C)=O)cc1NC(=O)CN1CCN(C2c3ccccc3-c3ccccc32)CC1 | 0.8
Cc1ccc(C(=O)Nc2ccccc2C(=O)NC2CCCCC2)cc1S(=O)(=O)N1CCOCC1 | -0.515
O=C(CC(Cc1ccccc1)C(=O)O)NCCc1ccc2c(c1)OCO2 (centres undefined) | -0.0151
Cc1cccc2cc(CN(Cc3nnnn3Cc3ccccc3)C3CCCC3)c(=O)[nH]c12 | 0.299
CC(=O)N1CCN(C(=O)c2cccc(S(=O)(=O)Nc3ccc(C)cc3)c2)CC1 | 0.272
COc1ccccc1NC1=NC2(CCCC2)N=C(N)N1 | 0.458
CCC1(C)Cc2c(sc3nc4n(c(=O)c23)CCCS4)CO1 (centres undefined) | -0.146
FC(F)(F)COc1nc(N2CCCCC2)nc(N2CCNCC2)n1 | 6.73 (active)
CCOC(=O)c1c(C)[nH]c(C(=O)NCc2ccccc2OC)c1C | 0.0421
COc1ccccc1NC1=NC(c2ccc(Cl)cc2)N=C(N)N1 (centres undefined) | 2.75 (active)
O=C(Nc1nc(-c2ccncc2)cs1)C1COc2ccccc2O1 (centres undefined) | -1.04
Cn1c(=O)c2c(nc(SCC(=O)Nc3ccccc3N3CCCCC3)n2C)n(C)c1=O | 6.49 (active)
C=CCn1c2ccccc2c2nnc(SC(CC)C(=O)Nc3nc(C)c(C(=O)OCC)s3)nc21 (centres undefined) | 1.41
